# PubChem BioAssay AID1508600 (Functional Genomics Laboratory (NCATS/FGL), 2020)
# Hit rate of the full screen: of about 53,000 sequences, about 3,700 (7%) were called active. The full list was thinned out, with actives kept by preference. Values without a mark were called inactive.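 Rule for the calls: active = gene knockdowns whose robust z-score for IL-1 alpha signal is at least 2 or at most -2, so actives lie on both sides; inactive = the rest.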
# Assay: Components of the Cytosolic LPS Sensing Pathway: Gene Identification via Genome-wide siRNA Screen;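 note: robust z of the log signal after scaling to non-targeting control siRNA wells of the plate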
# Details: RAW264.7 macrophages, IL-1a HTRF, actives lie on both sides, screened at 100 nM (by protocol), cells primed 5 h with Pam3CSK4 first
# Procedure, shortened: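 RAW264.7 mouse macrophages reverse-transfected with single siRNAs (100 nM final) for 48h, primed with Pam3CSK4 for 5 hours, then transfected with LipidA for 24 hour. Supernatant IL-1a read by HTRF; values normalized to negative-control median, log-transformed robust z-scores.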
row,Sequence,z-score
1,GGUCCCAACGAAGAAACCATT against Cd55,0.475
2,GCUAGAAUUCAUGUUUCGUTT against Dgkg,0.487
3,GGGCCUGUACAUCUUCCAATT against Anpep,0.926
4,CCCUGAAGGCUUACUUUUUTT against Cfap299,-0.231
5,CGCCAUAGUUGGUUUUGUUTT against Scamp4,1.2
6,GGGACAACACAUUAACUUATT against Uckl1,1.41
7,GCCUUCAUUAUUUUAAUGCTT against Ilf3,0.0185
8,GGAGGAUAAGGAUACAGUATT against Cspg5,2.27 (active)
9,GGAAACAAGAUUACAUCAATT against Adamts2,2.04 (active)
10,CCCAGCAACUACUGGAAACTT against Tas2r139,-0.293
11,CAUCUUUCAUCAAAUAACUTT against Krtap31-2,2.49 (active)
12,GCCACUUUAGUAUGGAAUGTT against Nxt1,0.822
13,GGCUAGCUACACAGUCUCATT against Plscr2,0.376
14,GGAGCACAUCUUUUCUGCCTT against Mixl1,-1.22
15,GGACUGCCUUAUGCUACGATT against Setd5,-0.44
16,GGACAAUCUGAUUCAAGUATT against Ms4a2,0.104
17,GGUAGCAGUUGCUUUAAUATT against Siah2,2.65 (active)
18,GGGAAACACAAUUUACCUUTT against Elf1,3.18 (active)
19,GGUUCUAGGACCUAUUUUGTT against Cep57,1.87
20,CCUCUCCAGUGUCGACAUUTT against Olfr51,0.347
21,GCACUGAACUUUGUCGAUUTT against Fam122a,0.325
22,GGAUCUUUCCUGAUUUAUATT against Ggt5,0.989

row,Sequence,z-score
1,GCUUGAAUGGAGCGAAUCGTT against Chat,4.86 (active)
2,CGAUCUAGUCCGCCAUUACTT against Lck,-1.3
3,GGAUUUGGGUUUUCUAUAATT against Cfb,-0.0373
4,GGGAGCAAAUUAGAGAAAUTT against Gsk3b,0.884
5,CCCAAUGUUUCUAAUCAUGTT against Arhgap12,0.306
6,GGGAAGCAGAAAUGAGAAATT against Pdcd5,0.135
7,GGUUCCUUAAACAUUCAGATT against Tspan31,2.28 (active)
8,CCCGGGUUGGGUGUACAUUTT against Sds,3.62 (active)
9,GGAUCUUUUCAGGUUCUAATT against Olfr659,0.377
10,GGACUUCACUUUUCUAUGATT against Tmem64,1.47
11,CCUGUUAAUGACACCCACGTT against Slc37a2,-0.886
12,GGUAGUUAACACAAAAUUGTT against 4932438H23Rik,0.334
13,CCCGAUUAUCUAGUGAUACTT against Sbk1,0.311
14,GGAGGUGGAACAAAUAUUUTT against Emc6,0.361
15,GGACAGAGCCUAGAAAACUTT against Mpdu1,-1.15
16,GACAUACAAUCUCCUACAUTT against Olfr478,0.818
17,GGAAGGAGGGUAUGUGGUUTT against Lgals9,-0.346
18,GGAUCUUAAGUCCUAACAUTT against Tacc3,-2.37 (active)
19,CCCUAUAAAGAGAAAUUGGTT against Zfp663,-0.166
20,GGUCUUUAGAAUUAGGCUCTT against Pml,0.188
21,GGAUCAUGGGCGAAUGAUGTT against Rae1,-1.41
22,CGACUGGAAAAAGAUUGGGTT against Ttf1,-0.219

row,Sequence,z-score
1,GGAGAGCUCCUAUAAUCCUTT against Plau,0.267
2,AUGCGUCCUUCACCAACGATT against Tmem158,-3.28 (active)
3,GGCACGUCUGGACAACAUCTT against Cd22,-0.707
4,GGUCCUUAUCGCUUGGAUGTT against Vwa8,-0.202
5,ACCCUCACCUCGCAUGACUTT against Pcbd2,-1.57
6,GGAUGCAGAAGCAACUUAATT against AA986860,1.91
7,GGACAACCUUUACUUCUCUTT against Rhox9,-2.78 (active)
8,CCCAAAGCUAUCAUAUCAATT against Aff4,0.508
9,GGAACAUUGGUGUUACAGCTT against Atp5j,2.29 (active)
10,GGAAGUCCACGAAACUAAATT against Prl3d1,0.359
11,GGUGGAGGUCUGGUUUAAGTT against Gsc,-0.4
12,GGACUCAUUGACUUCAUCATT against Atg12,-1.8
13,GCCGAUUCUCAUAUUUGACTT against Exo1,-0.742
14,GCCAGUAUUAGCCUAGAUCTT against Vstm5,-1.65
15,CGACAAGGAGACCUACAAATT against Itm2b,0.615
16,GGACAGCUGGCUUCUAAAUTT against Lmntd1,0.137
17,GGUGGUCUACCAGCAUUUGTT against Pde4dip,2.16 (active)
18,GUACGAAGACUUCUCUAGUTT against Ankrd33b,0.101
19,GCUGGAGAUCUAAAAACAGTT against Mphosph10,1.54
20,CCUGAUGUAACUAUAAACATT against Adam32,-0.107
21,GGAGUGUAUGCAGAAGUUUTT against Dnajc24,1.49
22,GCUGGGAGUAAAAUUGACUTT against Cenpj,-0.65

row,Sequence,z-score
1,GGCACUUCUUGGACAUCAUTT against Sfxn5,-0.019
2,GGAUGAUGACGACAUUGAUTT against Eef1b2,0.292
3,GGUGACAGGUCAGAAAGUCTT against Tor1aip2,-2.78 (active)
4,GGAUUCAAACUGGUUUUCATT against Ptcd3,1.8
5,GGUGACUGACAGCUGCCAATT against Prima1,0.0318
6,GGGCAUGAUUUUCACUUCCTT against Gpr150,0.79
7,GGAAACAACAACUGUCACATT against Defb40,-2.13 (active)
8,GAUCUAGGACAGCUUAGAUTT against Avpr1b,-0.955
9,CCCAUUCUGUAUAUAGUGCTT against Adam6a,-0.0363
10,CCUAAAUCCUUUUGAACCCTT against Anapc16,0.295
11,GGUGGAUAUAAUAAUUGACTT against Tgfbr3,1.06
12,GGUGGUAAAUAAUUAAGGATT against Clec14a,0.623
13,CCAUACAUAAAAAGCCGCCTT against Il1rl1,1.29
14,GGUAUAUGUCACCAUACUCTT against Phxr2,-1.99
15,GGAAGAAGUAGCUAAAAACTT against Entpd4,0.488
16,CCACAGGGACAACAAACUATT against Arid3b,0.0513
17,CCAUUGGAGGAUAAGUUUUTT against Mtm1,-0.0988
18,GGAGAAGAGAAAGAUUCUUTT against Dhx9,0.724
19,GGGACCUUGAUCAAAACCUTT against Gp5,-0.215
20,GGACACCAAUCACAUUUGATT against Cngb3,-2.21 (active)
21,GGAAGAAGAAGGUGUAACCTT against Defb39,0.567
22,CGUACCAGAUGAGCUAAGUTT against Zfp513,2.56 (active)

row,Sequence,z-score
1,GCGAUACCAGGGACUACAUTT against Zfp692,1.75
2,GGCAAAAUUUGUGUGCAAATT against Mrc1,1.02
3,GCCUGAAGAGAGUCUUAUCTT against Bnip5,1.09
4,GGCCUGGAGGACUUUAUAATT against Cyp2a4,-1.13
5,GCUCGAUAUAAUUUCACACTT against Neto1,-0.75
6,GGCCUAGCAAUUCUUGAGCTT against Gm5087,-0.18
7,GGCUAUUAGGUUUGAAAUCTT against Grsf1,0.351
8,CCAAGUCUACCUCUAUUUUTT against Pbsn,1.77
9,GGAAUGUACCAGAAAUACUTT against 4921504E06Rik,3.01 (active)
10,GGUUUAACUGUAGCAUAAGTT against Pde12,-0.0106
11,GCUCAGAUUUGCUUUAUGATT against Ube2r2,0.367
12,GGCAAACUUAUCUUCUUCUTT against Ahsa1,-1.89
13,GCUAUGCAGAGGAGUAUGCTT against Duoxa1,3.03 (active)
14,GAGUGUCCGAUAGACCGUUTT against Rbm4,-0.429
15,GGGUGUGAGGGAUUUCAUCTT against Ndufa2,2.22 (active)
16,CUGUAAGGCGGAUAAGACCTT against Pantr1,-1.42
17,GGAUGGAGGAAGACUCGAUTT against Etv6,2.14 (active)
18,GGCUGGCAUCACCAUCAAATT against Kit,0.429
19,GCUUUUCCGCUUCUACCGGTT against Nrp,-0.505
